The source of these data is PubChem BioAssay AID504692 (The Scripps Research Institute Molecular Screening Center, 2011).

SMILES strings stand for the structures. The whole screen tested about 340,000 compounds, of which about 2,000 (0.59%) were called active. What follows is part of a selection rich in actives, with near analogues and random picks from the rest. Unmarked numbers belong to inactive results. Rule as the data show it: active = activation mostly above about 9.5% (no sharp cut-off); inactive = mostly below about 7.6%.

For this experiment, the target named is 5-hydroxytryptamine receptor 5A (Homo sapiens) (UniProt P47898). Put plainly: HTR5A agonists in luminescence cell assay, primary screen, counter-screen for OPRM1-OPRD1 heterodimer agonist project, full-deck HTS (AID 504692).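 Also: 0% = cells with vehicle only and 100% = reference agonist.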 Particulars: cell-based, at 9.3 µM, stronger effect = higher value.
Sequence of 5-hydroxytryptamine receptor 5A (Homo sapiens) (P47898 whole entry, looked up): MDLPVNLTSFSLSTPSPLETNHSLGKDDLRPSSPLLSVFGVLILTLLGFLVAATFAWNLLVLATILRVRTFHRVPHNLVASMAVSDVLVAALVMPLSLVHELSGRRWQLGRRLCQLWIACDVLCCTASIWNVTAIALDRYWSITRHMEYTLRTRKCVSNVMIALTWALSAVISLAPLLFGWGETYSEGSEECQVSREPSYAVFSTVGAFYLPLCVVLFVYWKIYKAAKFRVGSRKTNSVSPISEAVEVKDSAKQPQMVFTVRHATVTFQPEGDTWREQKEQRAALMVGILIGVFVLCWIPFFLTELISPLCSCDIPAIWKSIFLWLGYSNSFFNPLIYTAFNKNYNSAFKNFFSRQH
Regarding `C=CCOC(=O)C1=C[C@@H](c2ccc3c(c2)OCO3)C[C@@H](OCCCCO)O1`, the activation was -2.46%.
The same measure for `COc1ccccc1C(=O)COC(=O)COc1ccc(C#N)cc1`: -2.03%; for `CC(=O)NCCC(=O)Nc1cc(S(=O)(=O)N2CCOCC2)ccc1N1CCOCC1`: -0.71%.
The same measure for `Cc1oc2c(F)c(F)c(F)c(F)c2c1S(=O)(=O)Nc1cccc(C(F)(F)F)c1`: 16.5% (active).
The same measure for `Cc1ccc(C(=O)N/C(=C\c2ccco2)C(=O)N2CCSCC2)cc1C`: 1.54%; for `COc1ccccc1CNC(=O)COn1nnc2ccc(S(=O)(=O)N3CCOCC3)cc21`: -2.13%.
Turning to `CCOC(=O)c1c(NC(=O)NC(C)(C)C)sc2c1CCN(C)C2`, the activation is -2.16%.
With `COc1cccc(CCNC(=O)COc2cccc3c2OC(C)(C)C3)c1`, the activation is 10.4% (active).
As for `O=C(Nc1cccc(F)c1)[C@@H]1CCCN1`, the figure is 0.12%; as for `COc1cccc(OCC(O)CNC(=O)c2oc3c(C)c(C)ccc3c2C)c1` (stereo unspecified), 0.14%.
As for `CCOc1ccc(NC(=O)c2cc(C)nc3ccccc23)cc1`, the figure is 6.43%; as for `Cc1cc(C(C)(C)C)oc1C(=O)N(CC(=O)NC1CCCC1)Cc1ccc(Cl)cc1`, 2.84%; as for `COCCCNC(=O)CN1CCN(Cc2ccccc2Cl)C1=O`, 2.41%.
As for `COc1ccc(C(=O)NCc2ccc(Cl)cc2)cc1S(=O)(=O)N1CCCC1`, the figure is -0.47%.
In the case of `Cc1ccc2nc(-c3ccc(NC(=O)c4cccnc4)cc3)oc2c1`, the activation was 1.12%.
As for `Cc1ccc(C)c(N2CCN(S(=O)(=O)c3c(C)[nH]c(C)c3C(=O)N3CCCC3)CC2)c1`, the figure is 0.83%.
As for `CCCCNC(=O)CSc1nc2n[nH]c(C)c2c(=N)n1-c1cccc(Cl)c1C`, the figure is -2.98%.
For the compound `c1ccc(-n2nc3ccccc3n2)cc1`, the activation is 15.4% (active).
Take `O=C1CC(Cc2ccc(Cl)cc2)C(=O)N1c1cc(Cl)ccn1` (stereo unspecified): the activation was 5.44%.
As for `CCCOc1ccc(/C=N/NC(=O)C2CC2)c(OCCC)c1`, the figure is 4.85%; as for `COc1cccc(OC)c1C(=O)N1CCN(Cc2cccnc2)CC1`, 3.95%; as for `OC(COCCC12CC3CC(CC(C3)C1)C2)CN1CCCCC1` (stereo unspecified), 3.12%.
As for `Cc1c(-c2ccccc2)n[nH]c1C(=O)N=Nc1c(O)[nH]c2ccccc12`, the figure is 12.7% (active).
As for `COc1ccccc1C(=O)Nc1cccc(C(=O)N2CCOCC2)c1`, the figure is 3.58%; as for `CC1(C)Cc2cccc(OCC(N)=O)c2O1`, -7.5%; as for `COc1ccc(S(=O)(=O)Nc2cc(C)on2)cc1NC(C)=O`, 1.04%.
Turning to `O=C(CSc1nncs1)NC1CCCc2ccccc21` (stereo unspecified), the activation was -2.59%.
The same measure for `CC(C)CC(=O)N/C(N)=N/c1nc2ccccc2s1`: 22% (active); for `CC(=O)Nc1ccc(C(=O)Nc2cccc(S(=O)(=O)NC3=NCCC3)c2)cc1`: 1.89%; for `COCCC(=O)N1CCC(Oc2ccc(C(=O)NCc3ccon3)cc2)CC1`: 1.64%.
The same measure for `CCOc1ncccc1C(=O)OCC(=O)N1c2ccccc2CC1C` (stereo unspecified): -1.04%; for `CCOc1ccc(S(=O)(=O)NCCCn2ccnc2)cc1NC(C)=O`: 2.78%; for `Cc1ccc2nc(-c3ccncc3)cc(C(=O)Nc3ccncc3)c2c1`: 21% (active).
As for `COC(=O)c1c(NC(=O)C2CC(C)=C(C)CC2C(=O)O)sc2c1CCCCC2` (stereo unspecified), the figure is 5.77%; as for `COc1cccc(OCc2nnc3n2N=C(c2ccccc2)C(CC(=O)O)S3)c1` (stereo unspecified), 1.48%.
Take `Cc1ccc(CNC(=O)[C@@H](NC(=O)Cc2ccccc2)C(C)C)cc1`: the activation is -1.89%.
As for `Cc1ccc(NC(=O)COc2ccc(/C=C3/NC(=O)NC3=O)cc2)cc1`, the figure is 1.1%; as for `CCN(CC)S(=O)(=O)c1cccc(NC(=O)c2ccc(S(=O)(=O)N3CCCC3)cc2)c1`, 13.2% (active).
Turning to `O=C(COC(=O)/C=C/c1ccc(S(=O)(=O)N2CCCCCC2)cc1)NCc1ccccc1Cl`, the activation is -5.05%.
As to `CCc1ccc(OCC(=O)OC(C)C(=O)NC2CC2)cc1` (stereo unspecified), the activation is 1.16%.
As for `Cc1ccc2nc(-c3ccncc3)cc(C(=O)Nc3ccc4c(c3)OCCO4)c2c1`, the figure is 12.6% (active); as for `Cc1cc(NC(=O)CSc2nccn2-c2ccc([N+](=O)[O-])cc2)no1`, -1.99%; as for `Cc1ccc(S(=O)(=O)N2CCN(C(=O)COC(=O)/C=C/c3cccc(Cl)c3)CC2)c(C)c1`, 8.67%.
As for `Cc1nn(CC(=O)NCc2ccccn2)c(C)c1[N+](=O)[O-]`, the figure is -1.81%.
As for `O=C(CC(Cc1ccccc1)C(=O)O)NCCc1ccc2c(c1)OCO2` (stereo unspecified), the figure is 0.52%.
In the case of `COc1ccc(-c2ocnc2C(=O)Nc2ccc3c(c2)CCC3)cc1`, the activation was 16.5% (active).
As for `Cc1cc(C)c2nc(N(CCN(C)C)C(=O)/C=C/c3cccs3)sc2c1`, the activation was 11.5% (active).
As for `O=C(c1cccc([N+](=O)[O-])c1)N1CCN(Cc2ccccc2)CC1`, the figure is 5.31%; as for `O=C(COc1ccccc1F)Nc1nc(-c2ccccn2)cs1`, -1.27%.
Turning to `O=C(Nc1ccc2c(c1)OCO2)C1CC1(Cl)Cl` (stereo unspecified), the activation was 12.7%.
The same measure for `O=C(NCC(F)(F)F)Nc1nnc(C(F)(F)F)s1`: 4%.
For the compound `Cc1nc(S(=O)(=O)c2ccc(Br)cc2)nc2c1CCC2`, the activation is 3.89%.
The same measure for `CC(=O)Nc1ccc(N2C(=O)C3C4CC(=O)C(c5ccccc54)C3C2=O)cc1` (stereo unspecified): -1.72%.
As for `COc1cccc(-n2c(SCC(=O)c3c[nH]c4ccccc34)nc3ccccc3c2=O)c1`, the figure is -2.91%; as for `N#Cc1ccc(/C=C2\CCn3c2nc2cc(C(=O)O)ccc2c3=O)cc1`, -2.04%; as for `CN(c1ccccc1)S(=O)(=O)c1cc(C(=O)N2CCN(c3ncccn3)CC2)ccc1Cl`, 15.4% (active).
`CN(CCOc1ccc(Br)cc1)CC(=O)Nc1cccc(S(=O)(=O)NC2=NCCC2)c1`: the activation is 12.7% (active).
The same measure for `CN(CC(=O)Nc1ccccc1Cl)C(=O)COc1cccc2c1OC(C)(C)C2`: 2.73%.
For the compound `COc1ccc(S(=O)(=O)N2CCOC2CNC(=O)C(=O)NCc2ccncc2)cc1OC` (stereo unspecified), the activation was 1.9%.
With `CCOc1ccc(CN(Cc2ccco2)C(c2cccs2)c2nnnn2C(C)(C)C)cc1` (stereo unspecified), the activation was -2.19%.
The same measure for `CC(CNS(=O)(=O)c1ccc(Br)cc1)CN(C)C` (stereo unspecified): 0.38%; for `CCCN(CCc1ccccc1)C1CCc2c(O)cccc2C1` (stereo unspecified): 24.5% (active).
The same measure for `COc1ccc(CCn2ccc(O)c(Cc3ccc(Cl)cc3Cl)c2=O)cc1OC`: -0.18%; for `O=C1[C@@H]2C(Cc3ccc(O)cc3)NC3(C(=O)Nc4ccc(F)cc43)[C@@H]2C(=O)N1c1ccc(F)cc1` (stereo partly specified): 1.44%.
As for `Cc1onc(C(=O)Nc2ccc3c(c2)OCO3)c1[N+](=O)[O-]`, the figure is 14.2% (active); as for `O=C(Cc1ncc(C(F)(F)F)cc1Cl)Nc1cccc(Br)c1`, -3.41%.
Regarding `CCSc1nc(-c2ccc(OC)cc2)cc(-c2ccc(OC)cc2)c1C#N`, the activation is 0.07%.
The same measure for `O=C(N/N=C\c1ccc(Br)cc1)c1ccc(Cn2cccn2)o1`: 0.84%.
For the compound `Cc1ccc(C(=O)NC2CCN(C(=O)Nc3ccc(F)cc3)CC2)cc1`, the activation was 4.38%.
As for `COc1ccccc1CNC(=O)C1CCCN(S(=O)(=O)c2cccc3cccnc23)C1` (stereo unspecified), the figure is -3.07%.
As for `Cc1cc(NC(=O)COc2ccc([N+](=O)[O-])cc2)no1`, the activation is -2.97%.
With `CC(=O)c1cccc(NC(=O)C2CCN(C(=O)c3ccccc3Cl)CC2)c1`, the activation was 1.54%.
The same measure for `Cc1ccc2c(C)c(C(=O)N3CCC(N4CCC(C(=O)NC5CC5)CC4)CC3)oc2c1`: -4.49%.
The same measure for `CCC1(C)NC(=O)N(CC(=O)N2CCN(c3cccc(Cl)c3)CC2)C1=O` (stereo unspecified): 0.94%; for `CC(C)(C)C(=O)NC(NC(=S)Nc1ccc(S(N)(=O)=O)cc1)C(Cl)(Cl)Cl` (stereo unspecified): 3.71%.
With `COc1ccc(S(=O)(=O)N2CCN(CC(=O)N3c4ccccc4CC3C)CC2)cc1OC` (stereo unspecified), the activation was 22.4% (active).
Take `O=C(CN1C(=O)C2C3C=CC(C3)C2C1=O)NCCc1ccccc1Cl` (stereo unspecified): the activation was -1.28%.
The same measure for `Cc1ccc(C(=O)N2CC(=O)Nc3ccccc32)o1`: -6.07%.
As for `CCNC(=S)N1CCC(c2nc3cc(C)c(C)cc3[nH]2)CC1`, the figure is 0.03%; as for `CC(NC(=O)c1cc(-c2ccccc2)on1)c1ccccc1` (stereo unspecified), 18.9% (active).
The same measure for `O=C(N[C@@H](Cc1ccccc1)C(=O)OCc1ccccc1)c1nc[nH]c1C(=O)NC1CCNCC1`: -1.94%.
